For one sequence, binding signal results are on record in publication PMC7862700, “An all-to-all approach to the identification of sequence-specific readers for epigenetic DNA modifications on cytosine”.

Experiment in all cases: DAPPL (digital affinity profiling via proximity ligation, sequencing); 10 mM Tris-HCl pH 7.5, 50 mM NaCl, 1 mM DTT, 4% glycerol, room temperature, 30 min; GST-TFs on glutathione beads, 16-mer random dsDNA library, 0.1% formaldehyde crosslink after washing; high values mean tight binding
Common to all, as to details: protein: recombinant; tags: N-terminal GST; dsDNA, one strand shown

The target in one experiment is T1, FLI1 (Homo sapiens, UniProt Q01543 1-452).
T1 sequence: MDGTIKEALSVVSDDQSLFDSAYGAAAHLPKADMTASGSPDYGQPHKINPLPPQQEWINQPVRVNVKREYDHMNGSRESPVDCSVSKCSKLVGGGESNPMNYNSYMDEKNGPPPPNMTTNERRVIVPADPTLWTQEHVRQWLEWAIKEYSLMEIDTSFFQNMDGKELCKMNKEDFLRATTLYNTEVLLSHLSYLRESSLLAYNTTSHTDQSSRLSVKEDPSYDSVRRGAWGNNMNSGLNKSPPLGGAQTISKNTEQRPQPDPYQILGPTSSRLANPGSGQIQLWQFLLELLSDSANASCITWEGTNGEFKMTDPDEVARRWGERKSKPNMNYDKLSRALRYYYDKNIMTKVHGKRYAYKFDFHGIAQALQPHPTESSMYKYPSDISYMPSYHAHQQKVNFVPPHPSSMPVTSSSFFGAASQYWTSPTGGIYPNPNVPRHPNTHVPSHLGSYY
The method in brief:
(§1)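 In yeast, human transcription factors were expressed with a GST fusion, then pulled down on glutathione beads and given DNA barcodes. Pooled with a tag-only sample, they were exposed to 200 nmole of a 16-mer random double-stranded DNA library (Tris/NaCl/DTT/glycerol buffer, room temperature, 30 min), washed, crosslinked with 0.1% formaldehyde, proximity-ligated using BsaI/T4 ligase for 1 h at 37 °C, PCR-amplified and read on an Illumina NextSeq500. Each hexamer's frequency of reads for a factor, divided by the matching frequency for the tag-only sample, gives the binding signal.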

The next experiment has as its target T2, ELK1 (Homo sapiens, UniProt P19419 1-428).
T2 sequence: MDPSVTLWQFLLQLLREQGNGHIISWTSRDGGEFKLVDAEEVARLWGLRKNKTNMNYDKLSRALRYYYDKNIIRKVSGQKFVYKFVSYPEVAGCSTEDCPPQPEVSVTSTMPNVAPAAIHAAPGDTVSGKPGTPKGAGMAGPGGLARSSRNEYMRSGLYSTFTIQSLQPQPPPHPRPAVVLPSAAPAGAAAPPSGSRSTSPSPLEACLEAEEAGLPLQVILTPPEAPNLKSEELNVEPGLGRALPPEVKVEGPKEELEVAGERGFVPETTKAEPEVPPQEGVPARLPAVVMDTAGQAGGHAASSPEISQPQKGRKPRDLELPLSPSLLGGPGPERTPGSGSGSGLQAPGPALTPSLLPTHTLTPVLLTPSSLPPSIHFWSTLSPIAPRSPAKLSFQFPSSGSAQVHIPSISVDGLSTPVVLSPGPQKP
An outline of the steps:
as §1

A further experiment addresses T3, GABPA (Homo sapiens, UniProt Q06546 1-454).
T3 sequence: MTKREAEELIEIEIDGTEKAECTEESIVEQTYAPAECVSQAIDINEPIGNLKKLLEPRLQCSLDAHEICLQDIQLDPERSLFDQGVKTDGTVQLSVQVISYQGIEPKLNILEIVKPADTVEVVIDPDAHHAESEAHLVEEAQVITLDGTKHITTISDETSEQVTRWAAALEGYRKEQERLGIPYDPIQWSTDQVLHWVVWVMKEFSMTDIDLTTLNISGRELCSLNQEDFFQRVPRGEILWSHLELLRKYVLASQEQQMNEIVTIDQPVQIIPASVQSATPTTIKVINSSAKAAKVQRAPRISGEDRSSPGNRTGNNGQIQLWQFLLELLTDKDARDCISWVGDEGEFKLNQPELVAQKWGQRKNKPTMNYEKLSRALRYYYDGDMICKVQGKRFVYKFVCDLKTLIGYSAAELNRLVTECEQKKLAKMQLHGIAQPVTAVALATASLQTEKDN
The method in brief: as §1

Another experiment concerns the target T4, ERG (Homo sapiens, UniProt P11308 1-479).
T4 sequence: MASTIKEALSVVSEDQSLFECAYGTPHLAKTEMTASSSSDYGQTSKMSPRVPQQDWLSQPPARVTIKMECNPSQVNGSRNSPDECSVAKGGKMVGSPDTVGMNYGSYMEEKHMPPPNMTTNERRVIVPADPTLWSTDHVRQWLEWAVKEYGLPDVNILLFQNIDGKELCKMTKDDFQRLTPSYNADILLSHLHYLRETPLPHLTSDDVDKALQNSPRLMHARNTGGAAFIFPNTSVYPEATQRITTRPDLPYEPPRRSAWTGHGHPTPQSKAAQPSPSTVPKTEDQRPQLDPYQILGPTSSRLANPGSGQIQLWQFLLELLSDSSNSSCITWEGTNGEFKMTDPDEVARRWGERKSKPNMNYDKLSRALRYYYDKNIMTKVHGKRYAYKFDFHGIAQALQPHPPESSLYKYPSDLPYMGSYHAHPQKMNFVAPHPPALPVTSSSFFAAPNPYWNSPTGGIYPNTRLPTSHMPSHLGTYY
The method in brief: as §1

The target of the next experiment is ELF1 (Homo sapiens, UniProt P32519 1-619). An outline of the steps: as §1
The next experiment concerns the target T5, EHF (Homo sapiens, UniProt Q9NZC4 1-300).
T5 sequence: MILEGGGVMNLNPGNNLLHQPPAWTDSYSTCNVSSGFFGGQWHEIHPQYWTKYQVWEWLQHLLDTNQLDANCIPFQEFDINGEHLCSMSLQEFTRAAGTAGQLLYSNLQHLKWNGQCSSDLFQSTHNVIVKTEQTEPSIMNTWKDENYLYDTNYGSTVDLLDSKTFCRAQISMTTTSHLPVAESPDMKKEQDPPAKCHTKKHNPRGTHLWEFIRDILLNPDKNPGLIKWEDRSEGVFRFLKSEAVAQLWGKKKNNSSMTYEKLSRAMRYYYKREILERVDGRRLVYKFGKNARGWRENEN
An outline of the steps:
as §1

A further experiment deals with SPI1 (Homo sapiens, UniProt P17947 1-270). An outline of the steps: as §1
Another experiment addresses SPIB (Homo sapiens, UniProt Q01892 1-262). An outline of the steps:
as §1

The target of the next experiment is T6, ELK3 (Homo sapiens, UniProt P41970 1-407).
T6 sequence: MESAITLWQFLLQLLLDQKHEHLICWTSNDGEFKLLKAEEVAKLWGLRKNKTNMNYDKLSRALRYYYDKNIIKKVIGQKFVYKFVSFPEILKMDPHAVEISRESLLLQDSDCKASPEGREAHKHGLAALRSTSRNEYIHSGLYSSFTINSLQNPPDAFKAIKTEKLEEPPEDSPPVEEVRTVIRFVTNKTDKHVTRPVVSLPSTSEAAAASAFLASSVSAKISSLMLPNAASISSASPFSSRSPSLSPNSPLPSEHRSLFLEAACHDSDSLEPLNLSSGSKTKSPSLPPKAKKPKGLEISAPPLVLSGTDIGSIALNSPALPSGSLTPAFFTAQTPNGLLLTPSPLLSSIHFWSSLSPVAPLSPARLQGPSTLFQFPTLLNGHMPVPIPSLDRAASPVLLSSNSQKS
An outline of the steps: as §1

Chain of SPIB (Q01892 whole entry): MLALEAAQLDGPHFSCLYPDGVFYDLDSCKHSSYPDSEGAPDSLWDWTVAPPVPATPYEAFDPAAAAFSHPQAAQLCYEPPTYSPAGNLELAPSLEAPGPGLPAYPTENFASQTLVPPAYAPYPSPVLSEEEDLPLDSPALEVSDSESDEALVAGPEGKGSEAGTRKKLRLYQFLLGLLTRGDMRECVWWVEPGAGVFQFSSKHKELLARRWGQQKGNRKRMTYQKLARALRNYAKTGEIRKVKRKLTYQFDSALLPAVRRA
Chain of ELF1 (P32519 whole entry): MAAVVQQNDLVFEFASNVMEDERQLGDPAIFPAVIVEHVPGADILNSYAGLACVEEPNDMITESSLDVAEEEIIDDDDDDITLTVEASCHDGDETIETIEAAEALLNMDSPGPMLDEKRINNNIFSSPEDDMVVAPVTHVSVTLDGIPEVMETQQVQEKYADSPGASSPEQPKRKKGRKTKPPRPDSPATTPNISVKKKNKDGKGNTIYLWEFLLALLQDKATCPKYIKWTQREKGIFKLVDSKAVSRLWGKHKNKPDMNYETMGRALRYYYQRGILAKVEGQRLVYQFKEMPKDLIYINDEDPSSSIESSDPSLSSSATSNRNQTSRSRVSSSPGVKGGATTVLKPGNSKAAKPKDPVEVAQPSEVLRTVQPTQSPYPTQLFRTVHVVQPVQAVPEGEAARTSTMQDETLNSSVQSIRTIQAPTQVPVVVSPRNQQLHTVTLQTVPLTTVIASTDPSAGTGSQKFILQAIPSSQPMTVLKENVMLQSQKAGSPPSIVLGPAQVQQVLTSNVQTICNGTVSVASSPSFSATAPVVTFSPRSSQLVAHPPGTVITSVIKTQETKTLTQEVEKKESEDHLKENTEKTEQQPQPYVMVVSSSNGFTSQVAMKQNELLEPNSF

With TATGCG, the binding signal is 1.5 fold enrichment (6-mer frequency, TF over GST control) with FLI1; 1.42 fold enrichment (6-mer frequency, TF over GST control) with ELK1; 1.35 fold enrichment (6-mer frequency, TF over GST control) in the experiment with GABPA; 1.31 fold enrichment (6-mer frequency, TF over GST control) with ERG; 1.31 fold enrichment (6-mer frequency, TF over GST control) in the experiment with ELF1; 1.37 fold enrichment (6-mer frequency, TF over GST control) with EHF. Further, the binding signal in the experiment with SPI1 is 1.32 fold enrichment (6-mer frequency, TF over GST control); in the experiment with SPIB, 1.29 fold enrichment (6-mer frequency, TF over GST control); with ELK3, 1.39 fold enrichment (6-mer frequency, TF over GST control).
